Measurements reported in PubChem BioAssay.
Active and inactive are the calls of the source.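 Rule for the calls: active = mean duplicate potentiation above the buffer control mean plus 5 SD of buffer wells; inactive = the rest.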

Target: Potassium voltage-gated channel subfamily KQT member 2 (Rattus norvegicus) (UniProt O88943)
Test: KCNQ2 thallium flux enhancement – KCNQ2-CHO-K1 cells, selectivity assay for KCNQ1 potentiator project (AID 493009);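 note: assay conditions were tuned for KCNQ1 rather than KCNQ2 modulators; signal is max minus min fluorescence divided by baseline after thallium stimulus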
Details: FluxOR thallium flux fluorescence, at 10 µM; hits give high values, scaled: buffer 0, activator control 100

Sequence of Potassium voltage-gated channel subfamily KQT member 2 (Rattus norvegicus) (O88943 whole entry, looked up): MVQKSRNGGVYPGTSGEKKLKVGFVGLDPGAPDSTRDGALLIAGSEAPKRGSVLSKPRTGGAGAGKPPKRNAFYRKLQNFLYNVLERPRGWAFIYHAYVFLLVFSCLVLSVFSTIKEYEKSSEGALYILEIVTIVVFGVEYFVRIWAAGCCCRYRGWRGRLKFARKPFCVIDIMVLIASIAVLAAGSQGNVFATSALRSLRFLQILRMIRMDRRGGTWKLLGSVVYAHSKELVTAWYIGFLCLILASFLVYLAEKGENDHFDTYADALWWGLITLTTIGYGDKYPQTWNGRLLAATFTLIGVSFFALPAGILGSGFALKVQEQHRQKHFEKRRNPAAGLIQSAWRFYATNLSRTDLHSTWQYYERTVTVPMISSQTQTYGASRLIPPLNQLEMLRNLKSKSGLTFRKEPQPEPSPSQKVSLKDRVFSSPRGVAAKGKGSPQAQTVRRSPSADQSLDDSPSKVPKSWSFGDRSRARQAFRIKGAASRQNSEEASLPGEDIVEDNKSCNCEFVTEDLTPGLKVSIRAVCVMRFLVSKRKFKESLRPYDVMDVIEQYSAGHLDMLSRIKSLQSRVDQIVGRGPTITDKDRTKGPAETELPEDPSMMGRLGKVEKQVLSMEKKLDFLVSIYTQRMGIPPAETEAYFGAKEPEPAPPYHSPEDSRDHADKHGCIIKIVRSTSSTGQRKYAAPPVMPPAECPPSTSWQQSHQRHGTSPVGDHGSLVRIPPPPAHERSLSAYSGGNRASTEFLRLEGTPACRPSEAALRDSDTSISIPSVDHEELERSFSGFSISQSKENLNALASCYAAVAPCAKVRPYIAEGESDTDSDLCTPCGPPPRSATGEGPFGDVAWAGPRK

outcome, inactive:
Cc1cc(C)cc(OCC(O)Cn2nc(C)cc2C)c1 (centres undefined)
N#Cc1cn(CC(=O)NCC2CCCO2)c2ccccc12 (centres undefined)
O=C(Cn1c(=O)oc2ccccc21)N1CCN(c2ccc(N3CCOCC3)nn2)CC1
COc1cccc(C(=O)NC(=S)Nc2ccc3c4c(cccc24)CC3)c1
COc1cc(CNCCN2CCOCC2)ccc1OCc1ccc(Cl)cc1Cl
CCCN(C(=O)c1cn(-c2ccccc2)nc1-c1ccc(OC)cc1)C1CCS(=O)(=O)C1 (centres undefined)
COc1cc(CN(C)CC2CCCN(CCc3cccc(C(F)(F)F)c3)C2)ccc1O (centres undefined)
OCCCCNCc1ccc(OCc2ccc(Cl)cc2Cl)cc1
Cc1ccc(NC(=O)CN(C)C(=O)CCOc2ccccc2C)cc1
C/C(=N/NC(=O)c1ccc(Br)o1)c1ccc(C)o1
Cc1cccc(NC(=S)NC(=O)c2cc(-c3ccccc3)nc3ccccc23)c1
O=c1c2cccnc2n(-c2ccccc2)n1Cc1ccc(Cl)cc1
COc1cccc2sc(N(CCCN(C)C)C(=O)CCS(=O)(=O)c3ccccc3)nc12
CCCCNC(=S)NNC(=O)c1nn(C)c(C)c1Cl
CC(C)c1nc2n[nH]c(N)c2c2c1CCCC2
Cn1ncc2c(O/N=C(\N)c3ccc(C(C)(C)C)cc3)ncnc21
O=C1CCC/C(=N\NC(=O)c2ccc(COc3cccc4cccnc34)cc2)C1
Cc1ccc(-c2ccc(=O)n(Cc3cccc(Br)c3)n2)cc1
O=c1cc(-c2c(F)c(F)c(F)c(F)c2F)oc2ccccc12
CN(CC(=O)NCCc1ccc(F)cc1)Cc1cccc(Cl)c1
CCCCOc1ccc(C(=O)Oc2ccc(C)nc2)cc1
C[C@@H](NC(=O)[C@@H]1Cc2ccccc2CN1)C(=O)NC1CCCC1
Cc1ccc(-c2ccnc(=S)[nH]2)cc1
CCOC(=O)Cc1csc(NC(=O)CSc2nnnn2-c2ccc(C)cc2C)n1

potentiation, active:
CCOc1ccc(C(=O)NC(=S)N(Cc2ccccc2)Cc2ccccc2)cc1 522%
Cc1cc(C(c2cc(C)c(N)c(C)c2)c2ccco2)cc(C)c1N 224%
O=C(NC(=S)N(CCCCO)C1CCCCC1)c1sc2ccccc2c1Cl 392%
CCc1nnc(SCC(=O)Nc2nnc(C)s2)n1CC1CCCO1 (centres undefined) 274%
Cc1csc(=O)n1CCC(=O)OCC(=O)NCc1ccc(F)cc1 186%
S=C(N/N=C/c1ccccc1Cl)Nc1cccc(Cl)c1Cl 173%
Cc1sc2ncnc(SCC(=O)c3ccc(O)cc3O)c2c1C 176%
CC(C)n1cc(NC(=O)c2cc(-c3ccccc3)on2)cn1 236%
COC(=O)c1c(N)sc2c1CCN(c1ncc(C(F)(F)F)cc1Cl)C2 142%
O=C(NC(=S)N1CCc2ccccc21)c1ccccc1Br 490%
Cc1ccc(-c2csc(=S)[nH]2)cc1 643%
COc1ccccc1C(=O)NNC(=O)C(=O)Nc1ccc(C)c(Cl)c1 512%
CC1CCCN(c2ccc(C(=O)NCc3ccccc3)cn2)C1 (centres undefined) 152%
COc1ccc(C(=O)NC(=S)N2CCC(C)CC2)cc1Br 290%
O=C(NC(=S)Nc1cccc(Cl)c1N1CCCCC1)c1ccco1 178%
